# Bioassay records from PubChem.
# In the library only some 1.1% were active in any assay of this set; here they are far more common.
# OPRM1-OPRD1 inv = inverse agonists of MOR-DOR heterodimerization, primary screen, cell-based, luminescence; 340,000 tested, 0.21% active; AID 504357, 2011; cell-based MOR-DOR heterodimer luminescence, inverse agonism; inhibition, % at 9.3 µM; in the data active = inhibition above about 22%, passing the limit was not always enough
# HTR5A inv ag = HTR5A inverse agonists in luminescence cell assay, primary screen, counter-screen for OPRM1-OPRD1 heterodimer inverse agonist project, full-deck HTS. 340,000 tested, 0.083% active. HTR5A cell line, inverse agonism. inhibition, % at 9.3 µM; in the data active = inhibition mostly above about 23%, no sharp cut-off; inactive = mostly below about 18%
# Target sequence (P47898 whole entry, looked up): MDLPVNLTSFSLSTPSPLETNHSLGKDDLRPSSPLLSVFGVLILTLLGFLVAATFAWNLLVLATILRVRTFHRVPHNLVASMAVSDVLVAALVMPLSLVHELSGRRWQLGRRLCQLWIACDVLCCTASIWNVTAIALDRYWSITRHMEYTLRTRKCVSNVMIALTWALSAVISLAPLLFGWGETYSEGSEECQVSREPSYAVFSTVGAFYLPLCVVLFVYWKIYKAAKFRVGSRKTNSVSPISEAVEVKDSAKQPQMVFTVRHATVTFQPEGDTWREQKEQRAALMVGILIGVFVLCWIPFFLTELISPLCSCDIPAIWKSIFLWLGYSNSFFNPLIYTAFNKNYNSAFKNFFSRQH
# HTR5A ag ctr = HTR5A agonists in luminescence cell assay, primary screen, counter-screen for OPRM1-OPRD1 heterodimer agonist project, full-deck HTS. 5-hydroxytryptamine receptor 5A (Homo sapiens), P47898. activation, % at 9.3 µM. AID 504692, 2011. cell-based. 340,000 tested, 0.61% active; in the data active = activation mostly above about 9.5%, no sharp cut-off; inactive = mostly below about 7.6%
# MOR-DOR ag-1 = agonists of OPRM1-OPRD1 heterodimerization, primary screen, cell-based, luminescence; AID 504326, 2011; cells; activation, % at 9.3 µM; 340,000 tested, 0.3% active; Mu-type opioid receptor (Homo sapiens) + Delta-type opioid receptor (Homo sapiens), …
# MOR-DOR ag-2 = OPRM1-OPRD1 heterodimerization promoters, counter-screen for HTR5A agonist project, cell-based, luminescence | shares compounds with HTR5A ag ctr | U2OS counter-screen cells, complementation luminescence, 3 h | activation, % at 9.3 µM | 800 tested, 13% active | AID 504913, 2011
# HTR5A ag confirm = HTR5A agonists, retest of hits, confirmation, cell-based, luminescence. shares compounds with HTR5A ag ctr. HTR5A agonist cell assay. activation, % at 9.3 µM. 800 tested, 17% active. AID 504915, 2011; in the data active = activation above about 17%
# Numbers stand for hits; - = inactive; . = no result shown; ! = a repeat was not active. Cut-off read from the data, not from the text of the source, unless noted: active = activation above about 18%; inactive = the rest.
SMILES,OPRM1-OPRD1 inv,HTR5A inv ag,HTR5A ag ctr,MOR-DOR ag-1,MOR-DOR ag-2,HTR5A ag confirm
CN(C)c1ccc(S(=O)(=O)c2ccc(Cl)cc2)cc1,-,-,15.5,-,-,-
Cc1c(C(=O)Nc2ccncc2)sc2nc(-c3ccc(F)cc3)cn12,-,-,19.4,-,-,-
O=C(c1sc2cccc(Cl)c2c1Cl)N1CCN(CCc2ccccn2)CC1,-,-,-,-,.,.
COc1ccc([C@@H]2C[C@@H](c3ccccc3)Oc3cc(C)cc(C)c32)cc1,-,-,25,-,-,-
Cc1c(CCOC(=O)C23CC4CC(CC(C)(C4)C2)C3)sc[n+]1CC(=O)c1ccccc1,-,-,-,-,.,.
COC(=O)[C@]1(C)N[C@H](CN(C)C(=O)c2ccc(C)cc2)[C@@H]2C(=O)N(C)C(=O)[C@@H]21,-,-,-,-,.,.
CCCN(CC(=O)Nc1ccccc1OC)C(=O)c1cc(-c2ccccc2)nn1-c1ccccc1,-,-,-,-,.,.
O=C(COc1ccc2c(c1)OCO2)Nc1nncs1,-,-,-,-,.,.
COc1ccc(NC(=O)C2CCCN(CCCc3ccccc3)C2)cc1OCC(C)C (stereo not drawn),-,-,16,-,-,-
COc1nc(-c2ccccc2)ccc1-c1noc(-c2cccs2)n1,-,-,19,-,-,-
COc1ccc(N(CC(=O)Nc2cccnc2)S(=O)(=O)c2ccc(C)cc2)cc1Cl,-,-,-,-,.,.
O=C(Nc1ccc(F)c(F)c1)C1CCN(S(=O)(=O)c2cccc3nonc23)CC1,-,-,16.9,-,-,-
Cc1nc(NC(=O)/C=C/c2ccccc2)sc1C(=O)Nc1ccc(Cl)cc1,-,-,17,-,-,-
C[C@@H](NC(=O)c1nc[nH]c1C(=O)NCC(=O)OCc1ccccc1)c1ccccc1,-,-,23.9,-,-,-
Cc1cc2[nH]c3c(c[n+](C)c4ccccc34)c2cc1C,-,-,-,-,.,.
C=CCN1CCc2c(cc(O)c(O)c2Br)[C@@H](c2ccccc2)C1,-,-,57,-,-,59
CCc1cc2c(SCC(=O)N3CCCC3=O)ncnc2s1,-,-,-,-,.,.
COc1cc(C(=O)Nc2cccc(C)c2C)ccc1OCC(=O)N1CCOCC1,-,-,-,-,.,.
Cc1c(CCOC(=O)C2C3CC4CC(C3)CC2C4)sc[n+]1CC(=O)c1ccc(Br)cc1 (stereo not drawn),-,-,18!,-,-,-
Cc1cc(C)c(C#N)c(SCC(=O)Nc2cccc(S(=O)(=O)N3CCCC3)c2)n1,-,-,15,-,-,-
CNC(=S)NN=C(C)CCCC(C)=NNC(=S)NC,-,-,-,-,.,.
COc1ccccc1N1CCN(C(=O)c2cccc(C(=O)N3CCN(c4ccccc4OC)CC3)c2)CC1,-,-,15.5,-,-,-
CCn1c(C)nc2cc(C(=O)NN=Cc3ccccc3OC(F)F)ccc21,-,-,18.4,-,-,-
COc1ccc(Nc2nc(Cl)nc(NCCO)n2)cc1,-,-,-,-,.,.
CN1C(=O)NC(=O)C1c1ccccc1 (stereo not drawn),-,-,-,-,.,.
SMILES,OPRM1-OPRD1 inv,HTR5A inv ag,HTR5A ag ctr,MOR-DOR ag-1,MOR-DOR ag-2,HTR5A ag confirm
Cc1cc(C)cc(OC(=O)COc2ccccc2C)c1,-,-,-,-,.,.
Cc1noc(C)c1C(=O)OCC(=O)/C=C1/N(C)c2ccccc2C1(C)C,-,-,-,-,.,.
O=C1NCCCC1C(=O)Nc1cccc(C(F)(F)F)c1 (stereo not drawn),-,-,22,-,-,-
COc1ccc(S(=O)(=O)N2CCCCCC2)cc1C(=O)Nc1ccc(C(=O)N(C)C)cc1,-,-,-,-,.,.
C=CCn1c(SCC(=O)NC(=O)NCc2ccco2)nc2sc(C)c(C)c2c1=O,-,-,16.7,-,-,-
Cc1ccccc1C(=O)c1cccn1CC(=O)NCc1ccc2c(c1)OCO2,-,-,17,-,-,24
O=C(COc1ccccc1)Nc1ccc(-c2nnc(-c3ccco3)o2)cc1,-,-,16,-,-,-
O=C(NCCC(=O)N1CCC2(CC1)NCCc1[nH]cnc12)c1ccc(Br)cc1,-,-,-,-,.,.
COc1ccccc1N(C)S(=O)(=O)c1ccc(C(=O)NCc2ccccc2CN2CCCC2)cc1,-,-,-,-,.,.
CCOc1ccccc1N(CC(=O)NCCSc1ccccn1)S(=O)(=O)c1ccccc1,-,-,25.4,-,125.8,-
Cc1nc(N)nc(N)c1CCCc1ccc(Cl)c(Cl)c1,-,-,17.5,-,-,-
COc1cccc2cc(C(=O)N3CCc4ccccc43)c(=O)oc12,-,-,-,-,.,.
CCOc1ccc(NC(=O)c2cc(=O)[nH]c3ccccc23)cc1,-,-,15.8,-,21.4,-
COc1ccc(-c2csc(NC(C)c3nc4cc(C(=O)NCCCO)ccc4n3Cc3ccc(C)cc3)n2)cc1 (stereo not drawn),-,-,30.4,-,-,38.2
N/C(=N\OC(=O)c1ccc(Cl)cc1)c1ccccn1,-,-,-,-,.,.
CC(C)Oc1cccc(C(=O)N/N=C/c2ccoc2)c1,-,-,-,-,.,.
Cc1cc(C(=O)COC(=O)C2=COCCO2)c(C)n1-c1cccc(F)c1,-,-,15.7,-,-,-
CNc1ccccc(-c2ccc3ccccc3n2)c1=O,-,-,15.2,-,-,38.8
CCN1CCN(S(=O)(=O)Cc2ccccc2Cl)CC1,-,-,-,-,.,.
CCOc1ccc(S(=O)(=O)Nc2ccc(Cl)cn2)c(C)c1C,-,-,-,-,.,.
NC(=O)c1cc([N+](=O)[O-])ccc1NCC1CCCCC1,-,-,16,-,-,-
COc1ccc(OC)c(C2SCCN2S(=O)(=O)c2cccc(C(F)(F)F)c2)c1 (stereo not drawn),-,-,16.6,-,-,-
COc1cc(/C=C/C(=O)O)cc(OC)c1OC,-,-,39,-,-,-
CC1(C)N=C(N)N=C(N)N1CCCCc1ccccc1,-,-,-,-,.,.
CC1(C)Cc2cccc(OCC(=O)Nc3ccc(S(N)(=O)=O)cc3)c2O1,-,-,34,-,-,-
Cc1cc(C)n(-c2ccc(C(=O)NC(C)C)cc2)n1,-,-,-,-,.,.
Cc1ccc(Nc2nc(N)nc(CN3CCCCCC3)n2)c(C)c1,-,-,-,-,.,.
